According to PubChem BioAssay (NCI):
The panel holds about 79,000 compounds, 15% with a hit somewhere; the sample as a whole holds those more often. Activity calls are given as the source filed them. Cut-off read from the data, not from the text of the source: active = growth inhibition above about 70%; inactive = the rest.

What was measured:
[1] = NCI Yeast Anticancer Drug Screen. Data for the rad52 strain (AID 147);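 note: 0% = growth of vehicle-treated control cultures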; conditions: S. cerevisiae rad52 mutant growth inhibition, stronger effect = higher value
How it was run: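 Screen used a yeast mutant impaired in DNA repair. After compound exposure, growth was measured. Values reflect inhibition compared with vehicle-treated cells.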

[2] = NCI Yeast Anticancer Drug Screen. Data for the rad50EPP+ strain (AID 151);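 note: 0% = growth of vehicle-treated control cultures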; conditions: S. cerevisiae rad50 mutant strain, stronger effect = higher value
How it was run: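 Exposing the rad50EPP+ strain to each compound, growth was compared with vehicle-only cultures to give inhibition.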

[3] = NCI Yeast Anticancer Drug Screen. Data for the mgt1 strain (AID 153); conditions: S. cerevisiae mgt1 mutant growth inhibition, stronger effect = higher value
How it was run: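 Genetically defined yeast (mgt1) treated with compound; inhibition of growth expressed against vehicle-treated controls.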

[4] = NCI Yeast Anticancer Drug Screen. Data for the rad50 strain (AID 155);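 note: 0% = growth of vehicle-only cultures of the same strain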; conditions: S. cerevisiae rad50 strain growth inhibition, stronger effect = higher value
How it was run: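 Compounds were tested on a yeast strain with an engineered DNA damage repair alteration; the reported value is growth inhibition normalised to vehicle treatment.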

[5] = NCI Yeast Anticancer Drug Screen. Data for the mec2-1 strain (AID 157); conditions: S. cerevisiae mec2-1 strain, stronger effect = higher value
How it was run: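 Readout is yeast growth inhibition, normalised to vehicle-treated controls, in the mec2-1 strain exposed to compound.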

[6] = NCI Yeast Anticancer Drug Screen. Data for the rad14 strain (AID 159);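 note: 0% = growth of vehicle-treated control cultures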; conditions: S. cerevisiae rad14 strain growth inhibition, stronger effect = higher value
How it was run: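 Compound-treated yeast with a defined DNA-repair lesion; growth inhibition normalised to vehicle-treated cultures.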

[7] = NCI Yeast Anticancer Drug Screen. Data for the sgs1 mgt1 strain (AID 161);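 note: 0% = growth of cultures given vehicle only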; conditions: S. cerevisiae sgs1 mgt1 strain, stronger effect = higher value
How it was run: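 Yeast cells carrying a defined DNA-repair defect were exposed to test compounds. Growth inhibition was measured relative to vehicle-treated controls.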

[8] = NCI Yeast Anticancer Drug Screen. Data for the CLN2oe strain (AID 163);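 note: 0% = growth of vehicle-only control cultures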; conditions: S. cerevisiae CLN2oe strain, stronger effect = higher value
How it was run: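 Values reflect how much compound exposure reduced yeast growth, referenced to vehicle-exposed cells. Assay organism is a strain with a defined genetic change affecting cell-cycle control.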

[9] = NCI Yeast Anticancer Drug Screen. Data for the cln2 rad14 strain (AID 165);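 note: 0% = growth equal to vehicle treated cultures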; conditions: S. cerevisiae cln2 rad14 strain, stronger effect = higher value
How it was run: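 Relative to vehicle controls, growth inhibition of compound-treated cln2 rad14 yeast was recorded.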

[10] = NCI Yeast Anticancer Drug Screen. Data for the bub3 strain (AID 167); conditions: S. cerevisiae bub3 mutant strain, stronger effect = higher value
How it was run: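 Growth of a checkpoint-deficient yeast mutant is measured after compound exposure. Values represent inhibition relative to vehicle.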

[11] = NCI Yeast Anticancer Drug Screen. Data for the wt2 strain (AID 169);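 note: 0% = growth of vehicle-treated yeast cultures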; conditions: S. cerevisiae wt2 strain growth inhibition, stronger effect = higher value
How it was run: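 Values express reduction in yeast growth under compound treatment, referenced to vehicle-treated cells.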

[12] = NCI Yeast Anticancer Drug Screen. Data for the mlh1 strain (AID 171);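 note: 0% = growth of vehicle-treated control cultures of the same strain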; conditions: S. cerevisiae mlh1 strain growth inhibition, stronger effect = higher value
How it was run: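 Steps: expose the defined-mutant yeast strain to compound; expose a parallel culture to vehicle; measure growth; express compound effect as inhibition relative to the vehicle culture.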

[13] = NCI Yeast Anticancer Drug Screen. Data for the sgs1 strain (AID 173);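 note: 0% = growth of vehicle-only control cultures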; conditions: S. cerevisiae sgs1 mutant, stronger effect = higher value
How it was run: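 Treat defined-mutant yeast with compound; measure growth; calculate inhibition relative to vehicle-treated cells.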

[14] = NCI Yeast Anticancer Drug Screen. Data for the mlh1 rad18 strain (AID 175); conditions: S. cerevisiae mlh1 rad18 strain growth inhibition, stronger effect = higher value
How it was run: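 Test agents were incubated with a yeast strain of defined genotype (DNA damage repair defect). Inhibition of growth was derived by comparison with vehicle-exposed cultures.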

[15] = NCI Yeast Anticancer Drug Screen. Data for the rad18 strain (AID 177); conditions: S. cerevisiae rad18 mutant growth inhibition, stronger effect = higher value
How it was run: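 A genetically defined yeast mutant impaired in DNA damage repair was treated with test compounds, then its growth was measured against cultures receiving vehicle alone.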

[16] = NCI Yeast Anticancer Drug Screen. Data for the wt1 strain (AID 149);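 note: 0% = growth of vehicle-treated wt1 cultures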; conditions: S. cerevisiae wt1 strain (SPY 50644) growth inhibition, stronger effect = higher value
How it was run: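 Readout: yeast growth inhibition, normalised to vehicle controls, in the wt1 strain exposed to test compounds.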

[17] = at 5.0 µM (retest, dose inferred, filed as 0.5)
[18] = at 50.0 µM (retest, dose inferred, filed as 5.0)

Measured: growth inhibition

CN(C)c1ccc(Sc2ccc3nc(N)nc(N)c3c2)cc1
active: [5]; [18] 80% | [5]; at 50.0 µM 89.3%
inactive: [1]; at 1.2 µM 9% | [1]; at 3.7 µM 28% | [1]; at 11.0 µM 31% | [1]; at 33.0 µM 27% | [1]; at 100.0 µM 51% | [2]; at 1.2 µM 15% | [2]; at 3.7 µM 30% | [2]; at 11.0 µM 24% | [2]; at 33.0 µM 30% | [2]; at 100.0 µM 28% | [3]; at 1.2 µM -5% | [3]; at 3.7 µM 2% | [3]; at 11.0 µM -4% | [3]; at 33.0 µM -11% | [3]; at 100.0 µM 7% | [4]; at 1.2 µM -18% | [4]; at 3.7 µM 7% | [4]; [17] 41% | [4]; at 11.0 µM 8% | [4]; at 33.0 µM 5% | [4]; [18] 41% | [4]; at 50.0 µM 60% | [4]; at 100.0 µM 40% | [5]; at 1.2 µM -28% | [5]; at 3.7 µM -28% | [5]; [17] 28% | [5]; at 11.0 µM -4% | [5]; at 33.0 µM 13% | [5]; at 100.0 µM 55% | [6]; at 1.2 µM -15% | [6]; at 3.7 µM -4% | [6]; at 11.0 µM -9% | [6]; at 33.0 µM -14% | [6]; at 100.0 µM 5% | [7]; [17] 29% | [7]; [18] 67% | [7]; at 50.0 µM 60% | [8]; at 1.2 µM 17% | [8]; at 3.7 µM 8% | [8]; at 11.0 µM 17% | [8]; at 33.0 µM -11% | [8]; at 100.0 µM 18% | [9]; [17] 24% | [9]; [18] 6% | [9]; at 50.0 µM 25.4% | [10]; at 1.2 µM -17% | [10]; at 3.7 µM -11% | [10]; [17] 27% | [10]; at 11.0 µM -20% | [10]; at 33.0 µM -17% | [10]; [18] 43% | [10]; at 50.0 µM 21.9% | [10]; at 100.0 µM -9% | [11]; at 1.2 µM -4% | [11]; at 3.7 µM -1% | [11]; at 11.0 µM 9% | [11]; at 33.0 µM 7% | [11]; at 100.0 µM 1% | [12]; at 1.2 µM -4% | [12]; at 3.7 µM -8% | [12]; at 11.0 µM -16% | [12]; at 33.0 µM -9% | [12]; at 100.0 µM 18% | [13]; at 1.2 µM 14% | [13]; at 3.7 µM 21% | [13]; at 11.0 µM 24% | [13]; at 33.0 µM 17% | [13]; at 100.0 µM 18% | [14]; [17] 34% | [14]; [18] 34% | [14]; at 50.0 µM 51.8% | [15]; at 1.2 µM 3% | [15]; at 3.7 µM -17% | [15]; at 11.0 µM -12% | [15]; at 33.0 µM -17% | [15]; at 100.0 µM 11%

CSC(=S)N/N=C(\C)c1cccc(C)n1
active: [1]; at 100.0 µM 97% | [16]; at 100.0 µM 99% | [3]; at 100.0 µM 98% | [4]; at 33.0 µM 93% | [4]; [18] 99% | [4]; at 50.0 µM 99.4% | [4]; at 100.0 µM 98% | [5]; [18] 99% | [5]; at 50.0 µM 99.4% | [5]; at 100.0 µM 98% | [6]; at 100.0 µM 98% | [7]; [18] 99% | [7]; at 50.0 µM 99.3% | [8]; at 100.0 µM 97% | [9]; [18] 98% | [9]; at 50.0 µM 99.2% | [10]; [18] 99% | [10]; at 50.0 µM 99.2% | [10]; at 100.0 µM 98% | [11]; at 100.0 µM 99% | [12]; at 100.0 µM 99% | [13]; at 100.0 µM 99% | [14]; [18] 99% | [14]; at 50.0 µM 99.2% | [15]; at 33.0 µM 75% | [15]; at 100.0 µM 96%
inactive: [1]; at 1.2 µM -3% | [1]; at 3.7 µM -5% | [1]; at 11.0 µM -8% | [1]; at 33.0 µM 47% | [16]; at 1.2 µM -4% | [16]; at 3.7 µM -7% | [16]; at 11.0 µM -4% | [16]; at 33.0 µM 19% | [3]; at 1.2 µM -7% | [3]; at 3.7 µM -11% | [3]; at 11.0 µM -10% | [3]; at 33.0 µM 39% | [4]; at 1.2 µM -4% | [4]; at 3.7 µM 2% | [4]; [17] -6% | [4]; at 11.0 µM 11% | [5]; at 1.2 µM -6% | [5]; at 3.7 µM -13% | [5]; [17] 28% | [5]; at 11.0 µM -10% | [5]; at 33.0 µM 62% | [6]; at 1.2 µM -8% | [6]; at 3.7 µM 6% | [6]; at 11.0 µM -5% | [6]; at 33.0 µM 44% | [7]; [17] 23% | [8]; at 1.2 µM -24% | [8]; at 3.7 µM -24% | [8]; at 11.0 µM -15% | [8]; at 33.0 µM 21% | [9]; [17] 59% | [10]; at 1.2 µM -14% | [10]; at 3.7 µM -20% | [10]; [17] 19% | [10]; at 11.0 µM 9% | [10]; at 33.0 µM 34% | [11]; at 1.2 µM -6% | [11]; at 3.7 µM -6% | [11]; at 11.0 µM -5% | [11]; at 33.0 µM 63% | [12]; at 1.2 µM -11% | [12]; at 3.7 µM -1% | [12]; at 11.0 µM -6% | [12]; at 33.0 µM 29% | [13]; at 1.2 µM -3% | [13]; at 3.7 µM -5% | [13]; at 11.0 µM -4% | [13]; at 33.0 µM 57% | [14]; [17] 20% | [15]; at 1.2 µM -5% | [15]; at 3.7 µM -5% | [15]; at 11.0 µM 10%
